# hgDAF-12 ag = agonists of H. glycines DAF-12 nuclear receptor. HEK293 GAL4-hgDAF12 UAS-luciferase reporter, agonist luminescence; normalized to butyrate control. activation, % at 6.8 µM. hit rate 1.8% among 370,000. AID 687014;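 active = activation above a cutoff set at the mean of all screened compounds plus 3 SD, cut at about 10% in these data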;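 note: 0% = DMSO wells and 100% = sodium butyrate wells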
# hcDAF-12 act = activates DAF-12 receptor from parasite H. contortus; HEK293 hcDAF-12 lit1-tk-luc reporter, luminescence; 0% DMSO, 100% Δ7-dafachronic acid; activation, % at 6.8 µM; hit rate 1.4% among 370,000; AID 652067;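 active = activation above the mean of all tested compounds plus 3 SD, cut at about 5.5% in these data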;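 note: 100% = response to 3 µM Δ7-dafachronic acid high control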
# ssDAF12 agonist = activates DAF-12 receptor from parasite S. stercoralis; HEK293 ssDAF-12/GRIP1 lit1-tk-luc reporter, luminescence; % of 3 µM dafachronic acid response; activation, % at 6.8 µM; hit rate 1% among 370,000; AID 652126;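 active = activation above the mean over all tested compounds plus 3 SD, cut at about 0.9% in these data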;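 note: 0% = DMSO-only wells and 100% = 3 µM delta7-dafachronic acid wells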
# DAX1 inh-1 = DAX1 (NR0B1) inhibition, primary screen | inhibition, % at 6.8 µM | hit rate 1.1% among 370,000 | HEK293T StAR-luciferase reporter, SF-1/DAX-1 repression relief;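 active = inhibition above the mean over all tested compounds plus 3 SD, cut at about 3.6% in these data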;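 note: 0% = DAX-1 cells with DMSO and 100% = cells lacking DAX-1 with DMSO; higher inhibition means more luminescence from relief of DAX-1 repression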
# DAX1 inh-2 = inhibitors of human orphan nuclear receptor DAX1 (NR0B1). inhibition, % at 6.75 µM. HEK293 Gal4-DAX1 luciferase reporter, luminescence. AID 504766. P51843. hit rate 0.99% among 340,000;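 active = inhibition above the mean over all tested compounds plus 3 SD, cut at about 4.2% in these data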;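 note: 0% = DAX1-transfected cells with DMSO and 100% = empty-vector control cells with DMSO; inhibition shows as a rise in luminescence from relieved DAX1 repression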
# Target sequence (P51843 207-470 limits assumed): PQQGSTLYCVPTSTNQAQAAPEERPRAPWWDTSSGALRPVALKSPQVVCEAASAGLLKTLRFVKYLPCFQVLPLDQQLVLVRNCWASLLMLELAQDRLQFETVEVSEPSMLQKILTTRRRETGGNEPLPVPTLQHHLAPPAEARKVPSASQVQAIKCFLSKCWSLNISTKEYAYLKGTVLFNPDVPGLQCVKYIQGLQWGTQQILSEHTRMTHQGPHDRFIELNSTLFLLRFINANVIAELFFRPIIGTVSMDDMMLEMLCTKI
# * marks the source's active call; other numbers are inactive results; · = no result shown; ! = not active in a repeat. Shown are actives, neighbours in structure and some others; about 4.1% of the full set was active somewhere.
SMILES,hgDAF-12 ag,hcDAF-12 act,ssDAF12 agonist,DAX1 inh-1,DAX1 inh-2
CCOc1ccc(/C=C/C(=O)c2ccccc2)cc1,8,6.2*,0,2,4
O=C(Nc1ccc(Br)cc1)c1cnc[nH]1,11*,6.5*,0,0,3
Nn1c(SCc2cccc(Br)c2)nnc1-c1cccnc1,2,-1,-2,0,0
COC(=O)c1scc(C)c1NS(=O)(=O)c1ccc(NC(C)=O)cc1,0,-1,-1,0,0
O=C(CSc1nnc(NC(=O)c2ccccc2F)s1)Nc1ccccc1F,13*,2,-2,3,2
COCCn1c(SCC(=O)N2CC(=O)Nc3ccccc32)nc2ccccc21,3,5.8*,0,0,2
CCN(CC(=O)NCc1ccncc1)S(=O)(=O)c1cc(Cl)ccc1Cl,3,-3,-1,0,4.2*
CCOC(=O)c1cnc(SCC(C)C)nc1N,11*,2,0,3,2
O=C(Nc1ccc(F)cc1)OCc1cn(Cc2cccc(C(F)(F)F)c2)nn1,3,-1,-1,0,·
COc1cccc(-c2coc3cc4oc(=O)c(CCC(=O)O)c(C)c4cc23)c1,-1,5.8*,0,0,0
CCOC(=O)NS(=O)(=O)c1ccc(CCNC(=O)c2cc(C)on2)cc1,0,-4,-1,1,0
Cc1cc(C)c(S(=O)(=O)n2ccc3ccccc32)c(C)c1,1,-1,1.7*,1,0
COc1ccccc1N1CCN(S(=O)(=O)CCNC(=O)C23CC4CC(CC(C4)C2)C3)CC1,-6,-5,-2,-1,-1
Cc1ccc(NC(=O)/C=C/c2ccco2)nc1,8,6.5*,1.6*,6.5*,1
O=C(Nc1cc(Cl)ccc1Cl)c1ccc(-c2ccccc2)cc1,0,2,0,1,-1
CC[C@@H](C)[C@@H](CO)NC(=O)[C@H]1O[C@@H](n2cnc3c(N)ncnc32)[C@H](O)[C@@H]1O,-1,1,-1,1,·
COc1cnn(-c2ccc(C)cc2)c(=O)c1Cl,12*,3,-1,1,0
CN(Cc1ccc(F)cc1)C(=O)CN1C(=O)C2(OCCCO2)c2ccccc21,0,0,-1,-1,·
Cc1cccc(C(=O)Nc2ccccc2C(=O)Nc2ccc(C(=O)O)cc2)c1,0,0,-1,0,6.6*
Cc1nc2c(-c3ccccc3)c[nH]n2c(=O)c1Cc1ccccc1,6,1,-1,2,5.7*
COc1ccc(/C=C/C(=O)Nc2cc(C)nn2-c2nc3ccccc3[nH]2)cc1,1,-3,-1,0,0
Cc1cccc(C(=O)NC2CCCCCCC2)c1,11*,3,0,1,3
CC(C)CNc1cccc2c1S(=O)(=O)N(Cc1cn(Cc3ccc(C(F)(F)F)cc3)nn1)Cc1ccccc1O2,2,-1,-1,0,·
O=C(COC(=O)c1cccnc1)Nc1cccc2ccccc12,0,0,0,0,4.5*
CCOc1ccc(Cn2nnc(C(=O)NCCc3ccccc3)c2N)cc1,7,-2,-1,1,4.4*
SMILES,hgDAF-12 ag,hcDAF-12 act,ssDAF12 agonist,DAX1 inh-1,DAX1 inh-2
CC1C/C(=C/c2cccs2)C(=O)/C(=C/c2cccs2)C1 (stereo not drawn),1,-1,0,0,-1
Cc1cccc(C(=O)N/N=C/c2coc3ccccc3c2=O)c1,1,1,0,1,0
CC(Sc1nnc(-c2ccc(OC(F)F)cc2)o1)C(=O)NCC1CCCO1 (stereo not drawn),-2,2,1.1*,1,0
Cc1cc(/C=N/Nc2ccc([N+](=O)[O-])cn2)c(C)n1-c1ccc(C(=O)O)cc1,5,0,-2,0,6.6*
NC(=O)CSc1nnc(Cn2cnc3ccccc32)o1,-2,-1,-1,0,4.2*
OC(c1ccc(F)cc1)c1ncc(-c2ccccc2F)[nH]1 (stereo not drawn),11*,2,0,3,·
c1ccc(CN2CCN(CCOCCOc3ccc4c(c3)CCC4)CC2)cc1,0,-1,-1,-1,-1
CC(C)[C@H]1Cn2nnc(-c3ccccc3)c2Cn2c3ccccc3c(=O)n21,1,-1,0,0,·
COc1ccc(CN2C(=O)[C@]3(NCCc4c3[nH]c3ccc(OC)cc43)c3cc(Br)ccc32)cc1,-2,-3,-1,-2,·
CCCCN(C(=O)c1ccc(S(=O)(=O)N(C)c2ccccc2)cc1)c1c(N)n(CCC)c(=O)[nH]c1=O,1,0,-1,4.4*,1
CC(=O)c1cccc(NC(=S)NC(=O)c2cccc(C)c2)c1,13*,1,-1,2,0

# Compound activity deposited in PubChem by The Scripps Research Institute Molecular Screening Center.
